Experimental data as given in PubChem BioAssay AID1359 (The Scripps Research Institute Molecular Screening Center, 2008).
The whole screen tested about 220,000 compounds, of which about 970 (0.44%) were called active. Shown is part of a subset that was picked to be rich in actives. A number with no mark means an inactive call. Cut-off read from the data, not from the text of the source: active = activation above about 27%; inactive = the rest.

These compounds were tested against Neuropeptide Y receptor type 2 (Homo sapiens) (UniProt P49146) (assay: NPY-Y2 potentiators or agonists, primary screen, cell-based (AID 1359;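 note: cells stimulated with NPY near EC25 plus isoproterenol at EC100; 0% = vehicle plus submaximal agonist and 100% = vehicle plus saturating agonist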)). Conditions: cells expressing NPY-Y2, potentiator/agonist read-out; at 3.6 µM; stronger effect = higher value.
Sequence of Neuropeptide Y receptor type 2 (Homo sapiens) (P49146 whole entry, looked up): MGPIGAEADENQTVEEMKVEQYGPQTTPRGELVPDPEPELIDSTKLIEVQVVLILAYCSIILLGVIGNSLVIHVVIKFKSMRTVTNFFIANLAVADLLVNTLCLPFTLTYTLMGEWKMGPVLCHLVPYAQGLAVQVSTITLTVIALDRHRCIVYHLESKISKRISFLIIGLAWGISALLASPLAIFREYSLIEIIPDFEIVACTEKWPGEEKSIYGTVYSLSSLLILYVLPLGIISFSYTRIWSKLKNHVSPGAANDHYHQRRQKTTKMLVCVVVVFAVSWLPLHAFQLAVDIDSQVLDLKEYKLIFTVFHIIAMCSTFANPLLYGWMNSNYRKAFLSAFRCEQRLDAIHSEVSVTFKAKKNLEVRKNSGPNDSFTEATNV

For `CC1(C)Cc2c(C#N)c(N3CCNCC3)nc(-c3ccco3)c2CS1`, the activation was 54.8% (active).

Going from `CN(C)P(=S)(Nc1ccccc1)C(Cl)(Cl)Cl` (stereo not given) to `Cn1c(O)c(C(=Nc2ccc(F)cc2)c2ccccc2)c(=O)n(C)c1=O`, the activation falls from 3.95% to -10.2%.

Going from `CCN1CC2C3CCC(C)(O3)C2C1` (stereo not given) to `CCCCCCCCCCCCn1ccc(=N)cc1`, the activation falls from 3.85% to -3.31%.
